This note sets out measurements from PubChem BioAssay AID1508600 (Functional Genomics Laboratory (NCATS/FGL), 2020).

About 3,700 (7%) of roughly 53,000 sequences were called active. This excerpt belongs to a sample that is enriched for actives. Unmarked numbers belong to inactive results.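 The calls were made as follows: active = gene knockdowns whose robust z-score for IL-1 alpha signal is at least 2 or at most -2, so actives lie on both sides; inactive = the rest.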

This assay can be described thus: Components of the Cytosolic LPS Sensing Pathway: Gene Identification via Genome-wide siRNA Screen.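 Also: robust z of the log signal after scaling to non-targeting control siRNA wells of the plate.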 The conditions noted are these: RAW264.7 macrophages, IL-1a HTRF, actives lie on both sides, screened at 100 nM (by protocol), cells primed 5 h with Pam3CSK4 first. In short, it runs like this: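 Mouse macrophage line RAW264.7 is transfected with siRNA (100 nM final), grown 48h, primed with TLR ligand Pam3CSK4 5 h and given intracellular LipidA 24 h. IL-1a in supernatant is read by HTRF and viability by luminescence.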
As to GGUGGUUUAAGAAAUCAAATT against Dolpp1, the z-score is 0.34.

Regarding GGAUAGCAUGCUUCCUGAGTT against Rhbdf2, the z-score is -2.19 (active).

Take GGAUACAUUAAGGUGCAAGTT against Aldh1a7: the z-score was 0.819.

Regarding GGAAAAUGACACAGGUAUCTT against Entpd2, the z-score is -0.103.

Consider GGACCUAGUGCGUUCCAAATT against H1f7, for which the z-score was 2.92 (active).

For GGAUCCUGAAACAGUUCAATT against Atm, the z-score was -0.218.

With GGAGCUAUAUUCUCACCCATT against Ptpn1, the z-score is -2.06 (active).

In the case of CCCUCUCCCUUCAAUGUGGTT against Cblif, the z-score was -1.38.

For the sequence GCUGGGCUUCAACGAUUACTT against Efna4, the z-score was 1.3.

With GGUUAUUACGUAGUUGGUATT against Cd46, the z-score is 0.683.

As to GCCUGUCAUGGUUAUGACCTT against Shbg, the z-score was -0.803.

Regarding GCUGCUUUGGGCACAAGAUTT against Nppb, the z-score is 0.428.

Regarding GCCAUUUGAAGUGUUUAAATT against Kctd12, the z-score was -0.103.

GGUUUGAACUUCAGCAACUTT against Adam15: the z-score was -2.17 (active).

With GCGACCUUAGACAUUUGCATT against Prkrip1, the z-score is -0.652.

On to GGCGAUAGUGUCUAAGAAATT against Cfap298, for which the z-score is -0.0112.

On to AGCUGCUCUGAGUUAGAAATT against Scd2, for which the z-score was 0.934.

For the sequence GGCUCUAUAUCCAGCAGCATT against Srst, the z-score is -1.1.

Regarding GGAAGUCCUGGACAUUCAGTT against Nfkbie, the z-score was 5.66 (active).

Turning to CGCGAGGAAGUCGAGGUAUTT against Pax2, the z-score is 1.17.

For the sequence GGUCUGUGAAAUGAAAAAUTT against Brix1, the z-score is -0.473.

As for CCCUCCAUGGAAAUGACAUTT against Slit3, the z-score is 2.4 (active).

With GGGCCAACUCAAAACAAAATT against Wdr37, the z-score was -0.74.

On to GGUAGUAGUAAGCCAUAAATT against Exoc8, for which the z-score was 0.736.

Take CGUGAACAGCUUUAAGGUGTT against Usp27x: the z-score is 1.34.

For GCUAACUGAGCUGCCGGAATT against Lrrn3, the z-score was 0.264.

On to GGGAUGCUGUCUUCUGUCATT against Prex1, for which the z-score was -3.39 (active).

As to GCUCAGAAUAUCACAUCAATT against Ppm1b, the z-score is -1.59.

Turning to GGAAGGUACCAGGUGAUUGTT against Nmnat3, the z-score is -1.89.

GGUAGAUGGCAUCUACUAUTT against Josd2: the z-score was 0.663.

CGGUAAACUGGUUUUACUUTT against Otulin: the z-score is 1.8.

For the sequence GGUUACUGCUCUCAUGUACTT against Olfr247, the z-score is -1.28.

Regarding GGGUUAUCUAUGCAAAUCCTT against Odc1, the z-score was 0.569.

In the case of GCAGACAGCUUCUCACUAUTT against Tmem114, the z-score was -0.431.

With GCCGGAAGAAACUCAUGCUTT against Mad2l1bp, the z-score is -0.152.

Regarding GCCUUUACUGGAUUCAUUGTT against Acadm, the z-score is 2.53 (active).

Consider GGAUAACUACAGGAAUAAGTT against Spam1, for which the z-score was -0.701.

“GGCCAACCUGGAGAACUUGTT against Atp6v1c2”: the z-score is 0.441.

With GGUGACUAGAAAAAUGGAUTT against Cd1d1, the z-score is 0.528.

Take GGCAGAACUACUUUUAUAGTT against Cldn17: the z-score is 0.436.

Consider GGUAUUCUUGGAAGGAGGGTT against Prss22, for which the z-score is 0.153.

For GGUGAUUGUCAAGAUUAUGTT against Olfr651, the z-score was -2.1 (active).

Consider GCAGCUGUCAUGUAUACAGTT against Olfr59, for which the z-score was -0.867.

GCCUUUAUAGGAUUUCAAATT against Ppp2r5e: the z-score was 0.678.

In the case of GAUGUUUCAGAACAUUCUUTT against Cadps, the z-score is 0.436.

GGACAAUGAAGAUUUGGAATT against Ush2a: the z-score was -0.669.

Regarding GGCUGUCCUUUUCCUCUUATT against Yipf6, the z-score is 1.49.

Take GGUUAAAGUGUAUUUACAGTT against Fkbp14: the z-score was 0.124.

In the case of GGUUGAAGGCCAAUUCAAATT against Lrrc10, the z-score was 2.94 (active).

GGCCAGCAGACUAUUUAUUTT against Derl1: the z-score is 0.304.

In the case of GGAUGUUAUUCGCCACGCGTT against Zfp335, the z-score is -0.134.

As to GCAACGUGGUCAUCAAUCUTT against Ndufa9, the z-score was -0.743.

Regarding GCCAAAAGUCGAGCACCUCTT against Lrrc8d, the z-score was 0.43.

For the sequence CCAGAUCGGGAAAAAGGGUTT against Tsn, the z-score was -2.04 (active).

For the sequence GGCGGAGUUUUUAAUACUCTT against Upb1, the z-score is 1.79.

Consider GUCUUCUCUGCCUGUCUGATT against Lce3c, for which the z-score is -0.0986.

With GGAAGGUCAAAGUCCUUUATT against Pitpnm2, the z-score was -0.685.

With GGACUAGCAAGCUCUUCAGTT against Fancd2, the z-score is -0.578.

Regarding GGCGGUAACCACUUUCACGTT against Mycn, the z-score is -0.567.

As to “GCUAAAAUAUUAGGGAAGCTT against Timm29”, the z-score is 0.429.

For the sequence GGUAUUAGAAAUCCUGAUCTT against Pias2, the z-score is -0.716.

As for GGAAGGAGAAGAAAACAUATT against Gtf3c6, the z-score is -2.13 (active).

As to GCUGAGAAUCGUUUAAAUGTT against Ugt2a3, the z-score is 0.00662.

For GGUGCAUGGAAAAAAAUUATT against Neil2, the z-score is -0.691.

GGACAGUGCCACUUAAACCTT against Tbxa2r: the z-score was -1.

Take GGGAGUUCUCUAAAUGCUUTT against Olfr482: the z-score was 1.52.

As for GCGACUCCUAUAAUUUCUATT against Rpa3, the z-score is -2.17 (active).

On to GCUGUCAGACUAAAGAUAUTT against Mmd, for which the z-score is -0.733.

Regarding CCAAGCUUAUUGACAAUGATT against Spta1, the z-score is 0.213.

Regarding GGUUUUAUGCAUUAGCUCCTT against Lipf, the z-score is 0.502.

Regarding GGGCAUCAAGUGUAAAAAATT against Med7, the z-score is -0.384.

For the sequence GCCAUAUCAACUAGUGCAGTT against Siglech, the z-score is 2.36 (active).

As to GGGAGAAACCAUUUCAAGATT against Gm5084, the z-score was 0.0759.

On to GGACCAAGAACCAGCAAUGTT against Defb6, for which the z-score was -0.69.

For the sequence GGAUCAGCUGUUGCCAGAGTT against Zfp384, the z-score is 0.806.

As for CCGAUAAAAGAUGACCUCATT against D17H6S56E-5, the z-score was -0.241.

On to CCGCUCUUUUACAGCUGGATT against Rsl1d1, for which the z-score was 1.99.

As to GGUGCUGCUAGUGAACAAGTT against E2f4, the z-score is 5.64 (active).

With GGAGAUCUGCUCUAAUUAUTT against Eif1ax, the z-score is 2.21 (active).

On to GGUCAUAGCAUCUACGGCUTT against Gm4793, for which the z-score was -0.11.

Consider GGAAUAUACCCUGAAACAUTT against Fam71d, for which the z-score was 0.0244.

Consider GGAUAUGUUUGGUUAUUUCTT against Acbd4, for which the z-score is -0.0997.

In the case of CCGAUUAGAAAAGACCAAATT against Ccdc25, the z-score was 0.727.

For the sequence CCUACUCUGGUAAAACCUUTT against Immp1l, the z-score is -0.365.

As to GGUCAACGUAAAUUGUUCATT against Plppr5, the z-score was 2.94 (active).

Turning to GGUCAAAGUGAUUGUGUGUTT against Cdh16, the z-score is 0.555.

For GGUCCUAAUUCGAAGCAGATT against Emc3, the z-score is -0.589.

On to GCAAGUCUGGAUGGAUGAGTT against 1190005I06Rik, for which the z-score is -1.54.

As to GCAACAAUCUAACCUCAGATT against Mela, the z-score is -2.3 (active).

Consider GGUAUUUAUCUGAAUCUGATT against Dennd2c, for which the z-score was 0.668.

As to CCCACCUUCCAAAAGGAUCTT against 5031434C07Rik, the z-score was -0.882.

Consider GGACUCUUCAGCUUCCAGUTT against Uts2, for which the z-score was -0.0543.

As to CGGGAUCUUAGAAGAGCAATT against Ptpre, the z-score was 2.6 (active).

With GCAAAAGUUCCAAAAAUCCTT against Cryba1, the z-score was 0.0525.

GGGUGAAAUCUAUCUCCAUTT against Agfg1: the z-score was -1.85.

On to CGUGAUGUACAUGCAGGAUTT against Slc48a1, for which the z-score was 2.83 (active).

Consider GGAGUUUGUUAAUUUCGCATT against Rundc3a, for which the z-score was 0.612.

With GCACAACCAUAAUUCCAAATT against Olfr828, the z-score is -0.343.

For GGAGAUUGACCUGGUCAACTT against Cav1, the z-score was 1.44.

As for CCUGACAUUCUUUAAUCCATT against Synb, the z-score was 0.6.

On to GGAGGUUGUGAUCUUGAAATT against Tbc1d23, for which the z-score is -0.000244.

As to GGGAAGGGAUCCUAUAUUUTT against Lsm12, the z-score is 0.158.

For the sequence GCUACUCAGUCUUUACUAUTT against Telo2, the z-score was -2.14 (active).

For the sequence GGCAAAUCCCGUUCACUGATT against Magel2, the z-score was -1.08.

Take GGAGCCCAAAAAGAAGAAATT against Mrpl48: the z-score is 0.43.

Regarding GGGCUACUCAGCCUAUAGUTT against Asic4, the z-score was 1.22.

Consider GGGACCGUCUUAAACAUCUTT against Rsl1d1, for which the z-score was 2.92 (active).

With GGGCAUAUUCACGAUCAAUTT against Fut2, the z-score was 1.43.
